Experimental data published in PubChem BioAssay AID1159580 (chemical genetic matrix, 2015).
“And” between values parts separate entries of the source, which are not always exact repeats. Equal values may be shown once. Out of some 5,500 compounds screened, about 2,000 (36%) were called active. Another 18% or so got no clear call; they are omitted. Cut-off read from the data, not from the text of the source: active = normalized growth mostly below about 0.91 (no sharp cut-off); inconclusive = no clear call, values can overlap the other calls; inactive = mostly above about 0.92. This is one part of the list.

Experiment: chemical genetic growth profiling, strain panel (AID 1159580);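 note: tested at 20 µM; growth read once vehicle control cultures reached saturation at 30 °C; 1 = growth at the plate median or of vehicle wells; lower values mean less growth of the strain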
Conditions: S. cerevisiae deletion strains, growth OD

Measured: normalized growth

CC(=O)OC1CCC2C3CCc4cc(O)ccc4C3CCC12C (stereo not given)
inactive: locus YAL021C, strain ccr4, stronger effect = lower value 0.975 | locus YAL026C, strain drs2, stronger effect = lower value 0.96 | locus YAL030W, strain snc1, stronger effect = lower value 0.984 | locus YBR009C, strain hhf1, stronger effect = lower value 0.969 | locus YBR021W, strain FUR4, stronger effect = lower value 0.934 | locus YBR171W, strain sec66, stronger effect = lower value 0.996 | locus YBR229C, strain ROT2, stronger effect = lower value 1.01 | locus YBR231C, strain swc5, stronger effect = lower value 0.966 | locus YBR279W, strain paf1, stronger effect = lower value 0.979 | locus YCL011C, strain gbp2, stronger effect = lower value 0.929 | locus YCL016C, strain dcc1, stronger effect = lower value 0.954 | locus YCL029C, strain bik1, stronger effect = lower value 0.99 | locus YCL061C, strain MRC1, stronger effect = lower value 0.984 | locus YCL069W, strain vba3, stronger effect = lower value 1.02 | locus YCR088W, strain abp1, stronger effect = lower value 0.957 | locus YDL005C, strain med2, stronger effect = lower value 0.973 | locus YDL035C, strain GPR1, stronger effect = lower value 0.973 | locus YDL040C, strain nat1, stronger effect = lower value 1.01 | locus YDL074C, strain BRE1, stronger effect = lower value 0.827 | locus YDL101C, strain DUN1, stronger effect = lower value 0.98 | locus YDL134C, strain PPH21, stronger effect = lower value 0.973 | locus YDL185W, strain tfp1, stronger effect = lower value 1.02 | locus YDL192W, strain arf1, stronger effect = lower value 1.03 | locus YDR001C, strain nth1, stronger effect = lower value 0.999 | locus YDR069C, strain doa4, stronger effect = lower value 0.957 | locus YDR101C, strain arx1, stronger effect = lower value 1 | locus YDR150W, strain NUM1, stronger effect = lower value 1.01 | locus YDR162C, strain NBP2, stronger effect = lower value 1 | locus YDR297W, strain sur2, stronger effect = lower value 0.993 | locus YDR318W, strain mcm21, stronger effect = lower value 1 | locus YDR334W, strain swr1, stronger effect = lower value 1.01 | locus YDR335W, strain msn5, stronger effect = lower value 0.921 | locus YDR388W, stronger effect = lower value 0.997 | locus YDR502C, strain sam2, stronger effect = lower value 0.991 | locus YEL003W, strain gim4, stronger effect = lower value 0.993 | locus YEL037C, strain rad23, stronger effect = lower value 1 | locus YEL061C, strain CIN8 (second series), stronger effect = lower value 0.978 | locus YEL061C, strain CIN8, stronger effect = lower value 0.998 | locus YER015W, strain faa2, stronger effect = lower value 0.981 | locus YER110C, stronger effect = lower value 0.995 | locus YER111C, strain swi4, stronger effect = lower value 0.955 | locus YER155C, strain BEM2 (second series), stronger effect = lower value 0.934 | locus YER167W, strain BCK2, stronger effect = lower value 0.988 | locus YFR010W, strain ubp6, stronger effect = lower value 0.963 | locus YGL078C, strain dbp3, stronger effect = lower value 1.01 | locus YGL086W, strain mad1, stronger effect = lower value 0.979 | locus YGL167C, strain pmr1, stronger effect = lower value 0.999 | locus YGL173C, strain kem1, stronger effect = lower value 0.991 | locus YGL227W, strain vid30, stronger effect = lower value 1.01 | locus YGL240W, strain doc1, stronger effect = lower value 0.968 | locus YGL248W, strain PDE1, stronger effect = lower value 0.954 | locus YGL253W, strain hxk2, stronger effect = lower value 0.96 | locus YGR078C, strain PAC10, stronger effect = lower value 0.899 | locus YGR135W, strain pre9, stronger effect = lower value 1.03 | locus YGR229C, strain SMI1, stronger effect = lower value 0.849 | locus YGR252W, strain gcn5, stronger effect = lower value 0.986 | locus YHR013C, strain ard1, stronger effect = lower value 0.985 | locus YHR027C, strain rpn1, stronger effect = lower value 0.975 | locus YHR030C, strain SLT2, stronger effect = lower value 1.01 and 0.911 | locus YHR079C, strain IRE1 (second series), stronger effect = lower value 1 | locus YHR079C, strain IRE1, stronger effect = lower value 0.938 | locus YHR094C, strain hxt1, stronger effect = lower value 1.02 | locus YHR129C, strain ARP1, stronger effect = lower value 1 | locus YHR142W, strain chs7, stronger effect = lower value 0.903 | locus YHR200W, strain rpn10, stronger effect = lower value 1.02 | locus YIL066C, strain RNR3, stronger effect = lower value 0.962 | locus YIL073C, strain SPO22, stronger effect = lower value 0.957 | locus YIL125W, strain kgd1, stronger effect = lower value 1.01 | locus YIR030C, strain dcg1, stronger effect = lower value 1.02 | locus YJL092W, strain hpr5, stronger effect = lower value 0.986 | locus YJL095W, strain BCK1 (second series), stronger effect = lower value 1 | locus YJL095W, strain BCK1, stronger effect = lower value 0.892 and 0.899 | locus YJL115W, strain asf1, stronger effect = lower value 1.01 | locus YJL129C, strain trk1, stronger effect = lower value 0.92 | locus YJL134W, strain LCB3, stronger effect = lower value 1.01 | locus YJL154C, strain vps35, stronger effect = lower value 0.988 | locus YJL164C, strain tpk1, stronger effect = lower value 0.954 | locus YJL166W, strain qcr8, stronger effect = lower value 0.974 | locus YJL168C, strain set2, stronger effect = lower value 1.01 | locus YJL187C, strain SWE1 (second series), stronger effect = lower value 0.944 | locus YJR043C, strain POL32, stronger effect = lower value 0.938 | locus YJR066W, strain TOR1, stronger effect = lower value 0.905
active: locus YBL061C, strain skt5, stronger effect = lower value 0.893 | locus YBR023C, strain chs3, stronger effect = lower value 0.881 | locus YDR137W, strain rgp1, stronger effect = lower value 0.797 | locus YDR159W, strain sac3, stronger effect = lower value 0.842 | locus YDR195W, strain ref2 0.746 | locus YDR392W, strain spt3, stronger effect = lower value 0.608 | locus YER016W, strain bim1, stronger effect = lower value 0.918 | locus YER155C, strain BEM2, stronger effect = lower value 0.913
